About 17,000 (4.7%) of roughly 360,000 compounds were called active. Not shown: some 5% with an inconclusive outcome. Rule as the data show it: active = activity change below about -50%; inconclusive = mostly about -30% to -49%; inactive = weaker than that. What follows is part of a selection rich in actives, with near analogues and random picks from the rest.
Test: qHTS for Inhibitors of Inflammasome Signaling: IL-1-beta AlphaLISA Primary Screen
Details: THP-1 LPS/ATP IL-1B secretion, 16 h; at 57.5 µM, hits give low values
In short: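 THP-1 cells pretreated 1 hr with compounds (up to 57.5 uM final), then stimulated with LPS (250 ng/mL final) plus ATP (1.25 mM final); secreted IL-1B measured by AlphaLISA after 16 hr, decreased signal indicating inhibition.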
For `CN(Cc1nc2ccccc2c(=O)[nH]1)Cc1cc(=O)oc2ccc3ccccc3c12`, the activity change was 0.506% (inactive).
With `COc1ccc(C(=O)NCC(c2ccco2)N2CCc3ccccc32)cc1OC` (centres undefined) the activity change was -0.703% (inactive).
For `COc1ccc(S(=O)(=O)N2CCN(CC(=O)N3CCNC3=O)CC2)cc1OC`, the activity change was -22% (inactive).
With `COc1ccccc1C(=O)NC(CCSC)C(=O)N1CCN(C(C)=O)CC1` (centres undefined) the activity change was -2.96% (inactive).
For `CC(C)NC(=O)N1Cc2cc(C(=O)NCC(F)(F)F)nc(-c3cccc(-c4cc5ccccc5o4)c3)c2[C@@H]1CCO`, the activity change was -22.8% (inactive).
With `Cc1ccc(-c2nn(-c3cccc(F)c3)cc2CNCCc2ccncc2)o1` the activity change was -77.5% (active).
In the case of `CCOC(=O)c1oc2c(CN3CCN(C)CC3)c(O)ccc2c(=O)c1-c1ccc(Br)cc1`, the activity change is reported as 2.61% (inactive).
In the case of `COCCNC(=O)/C(C#N)=C/c1cccc(OCc2ccccc2)c1`, the activity change is reported as -8.24% (inactive).
For `CC1(C)OC(=O)C2=C(C[C@@H](C3CCCC3)O[C@@H]2c2ccc(Cl)cc2)O1`, the activity change was 30.2% (inactive).
In the case of `CC1CCN(C(=O)c2ccc(S(=O)(=O)Cc3cc(F)ccc3F)c([N+](=O)[O-])c2)CC1`, the activity change is reported as -96.6% (active).
For `CCOC(=O)C1(C)CCCN(C(=O)c2cccc(Cl)c2)C1` (centres undefined), the activity change was 37% (inactive).
In the case of `Cc1cc(C)c(S(=O)(=O)NCC(c2ccc3c(c2)OCO3)N2CCOCC2)c(C)c1` (centres undefined), the activity change is reported as 0% (inactive).
With `CCOC(=O)C1CCCN(C(=O)Cn2ncc3c(=O)oc4ccc(C)cc4c32)C1` (centres undefined) the activity change was 2.35% (inactive).
In the case of `O=C(OCc1ccc(-c2ccccc2)cc1)c1cccc(O)c1`, the activity change is reported as -71.1% (active).
For `COc1ccc2occ(C(=O)c3ccc(N=C(C)N(C)C)cc3)c2c1`, the activity change was -57% (active).
In the case of `COc1cc2cc(C(=O)N/N=C/c3cccc(OC)c3OC)[nH]c2cc1OC`, the activity change is reported as -70% (active).
For `O=C1C[C@@H]2c3c(cccc3CN1Cc1ccccc1)C[C@@H](O)[C@H]2O`, the activity change was 16.3% (inactive).
With `COc1ccc(CCNC(=O)COC(=O)c2cnc(Cl)c(Cl)c2)cc1` the activity change was -11.2% (inactive).
With `CSc1ccccc1C(=O)Nc1cccc(C(C)=O)c1` the activity change was -2.09% (inactive).
With `CC(=O)Oc1c(C(=O)c2nnc(C)o2)c(=O)n(Cc2ccccc2)c2ccccc12` the activity change was -63.6% (active).
For `O=C(c1ccc(Cl)c(S(=O)(=O)N2CCCCCC2)c1)N1CCN(c2ccc(O)cc2)CC1`, the activity change was -10.9% (inactive).
In the case of `COc1ccc(CN2CCC(C)(Oc3cccc(F)c3)C2)c2ccccc12` (centres undefined), the activity change is reported as 6.61% (inactive).
With `O=C(Cc1ccccc1)Nc1cccc(NC(=O)c2ccccc2)c1` the activity change was -19.5% (inactive).
For `CCNC(=O)C1CCCN(C(=O)c2ccc(OC)cc2OC)CC1` (centres undefined), the activity change was 5.59% (inactive).
In the case of `Cc1cc2ccccn2c1C(=O)c1cccc(S(=O)(=O)N2CCOCC2)c1`, the activity change is reported as -17.1% (inactive).
For `O=C(Nc1nccs1)c1cc(S(=O)(=O)N2CCOCC2)c(Cl)cc1Cl`, the activity change was -105% (active).
With `COc1ccc(-c2csc(Nc3ccc(O)cc3)n2)cc1` the activity change was -79.3% (active).
In the case of `CC(=NNC(=S)N1CCCCCC1)c1ccccn1`, the activity change is reported as -106% (active).
With `Cc1cccc(NS(=O)(=O)c2ccc(C)c(C(=O)NCC(c3ccccc3)N(C)C)c2)c1` (centres undefined) the activity change was -29.1% (inactive).
With `CC(=O)Nc1ccc(CNc2nc(NCCN(C)C)nc3cc(-c4ccccc4)sc23)cc1` the activity change was -108% (active).
In the case of `Cc1cccc(C)c1NC(=O)C(c1ccccc1)N1CC(=O)Nc2ccccc21` (centres undefined), the activity change is reported as -11% (inactive).
With `CCN1C(=O)[C@@H]2[C@@H](c3ccc(-c4ccc(OC)cc4)c(OC)c3)N3CCC[C@@]3(C(=O)OC)[C@@H]2C1=O` the activity change was -7.49% (inactive).
With `O=C(NC1CCCCC1)C1CCC(CNS(=O)(=O)c2ccccc2)CC1` (centres undefined) the activity change was -6.12% (inactive).
For `O=C(CN1CCCCCC1)Nc1ccc(S(=O)(=O)N2CCCCC2)cc1`, the activity change was -59.2% (active).
For `Cc1nn(-c2ccccc2)c2c1C(=O)NC(=O)C(C)(C)C2`, the activity change was -17.4% (inactive).
In the case of `O=C(c1cc(C2CCCCN2S(=O)(=O)c2ccccc2)on1)N1CCOCC1` (centres undefined), the activity change is reported as 0% (inactive).
For `CCC(C)(C)n1nnnc1C(c1cccs1)N1CCN(c2nc3ccccc3s2)CC1` (centres undefined), the activity change was -62.8% (active).
With `CCCOc1ccc(F)cc1-c1cc(C(=O)Nc2ccc(F)c(Cl)c2)[nH]n1` the activity change was -11.9% (inactive).
With `CC(c1ccccn1)N(CCN(C)C)C(=S)Nc1ccccc1F` (centres undefined) the activity change was 0% (inactive).
With `CCCn1c(N)c(C(=O)CSc2nnc(Cc3cccs3)n2C2CC2)c(=O)[nH]c1=O` the activity change was -3.66% (inactive).
With `CCCCCC1CCC(c2nnc(SCC(C)=O)o2)CC1` (centres undefined) the activity change was 0.218% (inactive).
With `COc1cc(NC(=O)c2cc(-c3ccc(F)cc3OC(C)C)n[nH]2)cc(OC)c1OC` the activity change was -6.74% (inactive).
In the case of `Cc1nn(C)cc1S(=O)(=O)N1CCN(c2ccc(F)cc2)CC1`, the activity change is reported as 1.55% (inactive).
In the case of `CCc1nc2ccc(C(=O)NCCNC(C)=O)cn2c1N(CC)Cc1cccc(Br)c1`, the activity change is reported as 27.3% (inactive).
With `CCC1(C)COC(c2ccc(OC)c(OC)c2)OC1` (centres undefined) the activity change was 10.5% (inactive).
In the case of `O=S1(=O)CC(N2CCN(CCO)CC2)CN1C1CCCC1` (centres undefined), the activity change is reported as -8.55% (inactive).
For `Cc1cc2c(cc1C)NC1(C[C@H]3CCC(=O)N4CC[C@@H](C1)[C@@H]34)C(=NC(C)(C)CC(C)(C)C)N2` (some centres undefined), the activity change was 1.01% (inactive).
For `CCOc1cc(/C=C2\SC(N3CCCC(C)C3)=NC2=O)ccc1O` (centres undefined), the activity change was -57.3% (active).
For `O=C(OCc1cn([C@@H]2C[C@H](c3ccc(Cl)cc3)N(Cc3cccs3)C[C@H]2O)nn1)c1ccccc1`, the activity change was 10.7% (inactive).
With `Cc1onc(NC(=O)c2ccc([N+](=O)[O-])o2)c1Br` the activity change was -79.8% (active).
In the case of `C[C@H]1Cn2cnc(C(=O)N[C@@H](Cc3c[nH]c4ccccc34)C(=O)OC(C)(C)C)c2C(=O)N1`, the activity change is reported as 33.4% (inactive).
With `Cc1cc(NC(=O)CCC(=O)N(CC(=O)NC2CCCC2)c2ccc(F)cc2)no1` the activity change was 8.19% (inactive).
With `O=C(NC1CCCC1)C1c2ccccc2OCC(=O)N1CC(F)(F)F` (centres undefined) the activity change was 35.1% (inactive).
In the case of `COc1ccc(C/C(N)=N/OC(=O)c2ccco2)cc1OC`, the activity change is reported as 9.63% (inactive).
With `COc1ccccc1-c1nnc(-c2ccc(F)cc2)o1` the activity change was 6.31% (inactive).
In the case of `Cc1noc(C)c1/C=N/Nc1ccc2ccccc2n1`, the activity change is reported as -70.6% (active).
In the case of `O=C(C1CCCO1)N1CCN(C(=O)C23CC4CC(CC(C4)C2)C3)CC1` (centres undefined), the activity change is reported as 9.67% (inactive).
With `C[C@]12CCC(=O)C=C1C=CC1C2CC[C@@]2(C)C1CC[C@@]21CCC(=O)O1` (some centres undefined) the activity change was -21.4% (inactive).
For `COc1ccc2sc(-c3ccccc3OC)c(-c3ccc(OCCN4CCCC4)cc3)c2c1`, the activity change was -51% (active).
With `Cc1ccc(-c2noc(CSc3nnc(-c4ccncc4)n3-c3ccc(F)cc3)n2)cc1` the activity change was -15.2% (inactive).
In the case of `COC(=O)c1cccc(N2C(=O)C3C4C=CC(CC4)C3C2=O)c1` (centres undefined), the activity change is reported as 15.7% (inactive).
For `C[C@@H]1NS(=O)(=O)c2cc(Cl)ccc2O[C@@H]1c1ccccc1`, the activity change was -5.88% (inactive).
With `COc1ccc(NC(=O)c2cc(-c3cc(OC)c(OC)c(OC)c3)nc3ccccc23)c(OC)c1` the activity change was 42.6% (inactive).
For `COc1ccc(CCNC(=O)c2cnc(Cl)c(Cl)c2)cc1`, the activity change was -107% (active).
For `COC(=O)COc1ccc(S(=O)(=O)N2CCOCC2)cc1`, the activity change was -50.5% (active).
For `Cc1nccn1-c1ccc(NC(=O)[C@H]2O[C@@H](n3cnc4c(N)ncnc43)[C@H](O)[C@@H]2O)cc1`, the activity change was -25.6% (inactive).
In the case of `CC(C)C1C(=O)N(Cc2cn(CCC3OCCO3)nn2)CCS(=O)(=O)N1Cc1ccc(-c2ccccc2C(F)(F)F)cc1` (centres undefined), the activity change is reported as -17.2% (inactive).
For `CC(=O)Nc1ccccc1OC(C)C(=O)N1CCC(C)CC1` (centres undefined), the activity change was 26.5% (inactive).
With `COc1ccc(Nc2nc(NCc3ccco3)nc(N/N=C/c3ccccc3Cl)n2)cc1` the activity change was -12.1% (inactive).
For `O=C(Nc1c(Br)cc2c(c1Br)Cc1ccccc1-2)C(F)(F)F`, the activity change was 17.9% (inactive).
For `COc1ccc(Cn2c(=O)oc3ccccc32)cc1`, the activity change was -4.96% (inactive).
In the case of `O=C(Nc1cccc([N+](=O)[O-])c1)c1ccc2c(c1)OCO2`, the activity change is reported as -4.35% (inactive).
For `CC(=O)c1cccc(-c2cnc3c(NC=O)cc(-c4ccc(N5CCN(C)CC5)cc4)cn23)c1`, the activity change was 108% (inactive).
In the case of `CN(CC(=O)Nc1ccc(Cl)cc1)C(=O)c1ccc(COc2ccccc2)cc1`, the activity change is reported as 5.98% (inactive).
In the case of `COc1ccc(S(=O)(=O)N(C)C[C@@H]2Oc3ccc(NS(=O)(=O)c4cn(C)cn4)cc3C(=O)N([C@@H](C)CO)C[C@@H]2C)cc1`, the activity change is reported as -3.54% (inactive).
For `O=C(NN=Cc1ccc([N+](=O)[O-])cc1)C1CC1`, the activity change was -3.03% (inactive).
In the case of `CCCNC(=O)C1(C)CCCN(Cc2cccc(C(F)(F)F)c2)C1` (centres undefined), the activity change is reported as -10.2% (inactive).
With `COc1ccc(-c2nc3ccccc3c(=O)n2CCc2ccc(O)cc2)cc1` the activity change was -13% (inactive).
In the case of `Cc1c(NC(=O)C(C)OC(=O)c2ccccc2O)c(=O)n(-c2ccccc2)n1C` (centres undefined), the activity change is reported as 2.66% (inactive).
With `COc1ccc(CCNC(=O)c2c(C)nn(-c3ccccc3)c2Cl)cc1` the activity change was -6.31% (inactive).
With `COc1ccc(C(=O)NC(=S)N2CCCCC2c2cccnc2)cc1OC` (centres undefined) the activity change was -16.3% (inactive).
In the case of `CCOC(=O)/C(=N\Nc1cc(Cl)ccc1Cl)N1CCN(C)CC1`, the activity change is reported as 19% (inactive).
For `CC(C)Cc1nnc(NC(=O)CCc2ccccc2)s1`, the activity change was 8.78% (inactive).
With `COc1ccc(NC(=O)CSc2nc(C)cs2)cc1` the activity change was 15.6% (inactive).
With `COc1cccc(/C=C/C(=O)OCC(=O)N2CCN(c3ccccc3)CC2)c1` the activity change was -25.8% (inactive).
For `CC1(Cc2ccccc2C#N)C(=O)Nc2ccc(-c3ccc4[nH]ccc4c3)cc21` (centres undefined), the activity change was 90.5% (inactive).
With `OC[C@@H]1CN(Cc2cccs2)C[C@H](n2cnc3c(Nc4ccccc4)ncnc32)O1` the activity change was 8.21% (inactive).
In the case of `CCOc1ccc2[nH]c(=O)c(CN(Cc3nnnn3Cc3ccccc3)CC3CCCO3)cc2c1` (centres undefined), the activity change is reported as -63.9% (active).
For `CC1=CC(=NNS(=O)(=O)c2ccc([N+](=O)[O-])cc2)CC(C)(C)C1`, the activity change was 8.3% (inactive).
With `C=CCN1C=C(C(=O)c2ccccc2)C(=O)CC1` the activity change was 14% (inactive).
With `COc1ccc(OC)c(NC(=O)C2(C)CCN2C(=O)Cc2ccccc2)c1` (centres undefined) the activity change was -87.1% (active).
In the case of `COc1ccc(NC(=O)C(Br)C(C)C)cc1` (centres undefined), the activity change is reported as -18.5% (inactive).
With `COc1ccc(C/C(C)=N/NC(=O)c2cc(C)oc2C)cc1` the activity change was -3.42% (inactive).
For `Cc1ccccc1NC(=O)CSC(=O)c1ccccc1`, the activity change was 22.2% (inactive).

Reference: PubChem BioAssay AID743279 (National Center for Advancing Translational Sciences (NCATS), 2014)
% is scaled to controls: 0 for no effect and ±100 for the full control effect.
